# Sampled rows, rich in hits. Any-hit rate of the full collection: about 1.6%.
# Vif imaging: inhibitors of HIV Vif; HEK293T cells, Vif self-association by quenched fluorescence, imaging, 24 h; inhibition, % at 7.49 µM; 0.35% of 340,000 active; AID 602346; in the data active = inhibition above about 50%, passing the limit was not always enough; inconclusive = no clear call, values can overlap the other calls; inactive = below about 31%
# Myeloid diff 2: promotes myeloid progenitor differentiation | ER-HoxA9 myeloid progenitors, lysozyme-GFP differentiation, flow cytometry | calls only at 10 µM | 1% of 360,000 active;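 active = normalized GFP-positive differentiation at or above the plate's own cutoff, the solvent-only control mean plus 3 SD; inconclusive = no clear call, values can overlap the other calls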;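 note: cells exposed to compound for four days before flow analysis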
# RAD54 inh: RAD54 (human) branch migration inhibition | inhibition, % at 10.4 µM | Q92698 | AID 602329 | RAD54 Holliday junction branch migration, FAM/BHQ fluorescence | 0.14% of 360,000 active;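 active = mean normalized replicate activity at least 40 and at least half of replicates scoring 40 or more; inconclusive = only one of the two criteria met; inactive = mean below 40 and under half of replicates reaching 40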;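 note: 0% = median of neutral control wells and 100% = median of positive control wells; inhibitors cause a drop in the FAM fluorescence signal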
# N-glyco inh: blocks N-linked glycosylation in D54 reporter cells; D54 ERlucT glycosylation luciferase reporter, 24 h; percent of 100 nM tunicamycin response; reporter increase, % at 12.5 µM; 0.23% of 360,000 active;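 active = mean luciferase reporter signal, scaled so untreated is 0 and the glycosylation-blocking control 100, at or above a set limit in every replicate; inconclusive = mean reaches the limit but not every replicate does; inactive = mean below the limit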;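 note: luciferase carries N-glycosylation sites so blocking glycosylation raises the light; 0% = median of neutral control wells and 100% = median of 100 nM tunicamycin wells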
# ABCB6 inh 2: inhibitors of human ABC transporter ABCB6 | K562-ABCB6 porphyrin accumulation, flow cytometry, 1 h; active compounds read low | Q9NP58 | AID 602162 | 0.19% of 360,000 active | fluorescence ratio to DMSO, % at 10 µM;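 active = fluorescence ratio to DMSO below 75%, the collection mean minus 3 SD; inconclusive = too few cells collected in the well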;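 note: signal is porphyrin accumulated inside mitochondria; 100% equals median channel fluorescence of DMSO control wells; lower ratio means ABCB6 inhibition with less porphyrin fluorescence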
# Rad54 DNA ctr: DNA binding artifact in Rad54 counter-screen. shares compounds with RAD54 inh. Acridine orange-DNA displacement, fluorescence polarization, 20 min. 8% of 460 active. AC50, µM (top dose mostly 35 µM), inactives show at the highest dose activity change, negative = DNA binding;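 active = signal drop giving an AC50 within twice the top valid tested concentration of each sample, actives reach about 35 µM in these data; inactive = activity opposite to expected, plus the rest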;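 note: polarization loss reports compound binding to salmon sperm DNA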
# Numbers without * were called inactive; i = inactive; ? = inconclusive; · = no result given; + = active, no number; ! = not confirmed by another sample.
SMILES,Vif imaging,Myeloid diff 2,RAD54 inh,N-glyco inh,ABCB6 inh 2,Rad54 DNA ctr
CCOC(=O)c1c(CN2CCCCC2)n(C)c2cc(Br)c(OC)cc12,4,i,?,0,81,-17%
COc1ccc(C(=O)CN2CCN(CCN3C(=O)c4cccc5cccc(c45)C3=O)CC2)cc1,1,i,64*,9,98,-19%
CCN(CC)CCNc1ccc(CO)c2sc3ccccc3c(=O)c12,6,?,100*,21,100,29µM*
C[C@@H]1CCCCO[C@H](CN(C)Cc2ccccc2)[C@H](C)CN([C@H](C)CO)C(=O)c2cc(NS(=O)(=O)c3cn(C)cn3)ccc2O1,·,·,3,·,·,·
CCCCN(C)CCNC(=S)Nc1ccc2nc(N3CCN(CC)CC3)cc(C)c2c1,-13,i,81*,1,105,9%
COc1ccccc1NC(=S)N1CCC(c2nc3cc(C)c(C)cc3[nH]2)CC1,-2,i,-6,2,104,·
COc1ccc(S(=O)(=O)NCCN2CCOCC2)c(C)c1C,-8,i,1,0,94,·
CCN(CC)Cc1cc(Nc2ccnc3cc(Cl)ccc23)ccc1O,-2,?,75*!,16,104,-16%
COc1ccc(N2CCN(c3cc(C)c4ccc(O)cc4n3)CC2)cc1,3,i,3,0,100,·
CCCN(CCC)CCCNC(=O)c1cc2c(=O)n(C)c3ccccc3c2n1C,-1,i,?,7,103,-11%
O=C(Cc1ccccc1)N1CC[C@@H]2[C@H]1c1cc(-c3ccccc3)ccc1N[C@@H]2CO,·,·,-6,·,·,·
O=C(O)CNC(=O)c1ccc(OC(F)F)cc1,0,i,-6,-1,100,·
COc1ccc(-c2ccc3[nH]c4c(c3c2)CCN2C(=O)[C@@H]([C@H](C)O)[C@@H](N(C)C(=O)Nc3cc(Cl)cc(Cl)c3)C[C@@H]42)cc1,2,i,1,-5,101,·
C[C@@H](NC(=O)C[C@H]1CC[C@@H]2[C@H](COC[C@H](O)CN2C(=O)Nc2cccc(F)c2)O1)c1ccccc1,·,·,1,·,·,·
CCOC(=O)C1CCN(Cc2ccc(OC)c(C)c2OC)CC1,-5,i,-7,3,90,·
COc1ccc(OC)c2c(C)cc(NCCN3CCOCC3)nc12,-4,i,54*,5,95,-10%
COc1cc(C(=O)NC2CCN(C)CC2)ccc1Nc1ncc2c(n1)N(C1CCCCC1)CCC(=O)N2C,-4,?,78*,52*,98,13%
Cc1ccc(-c2nc(NCCN3CCOCC3)c3ccccc3n2)cc1,2,i,?,5,91,-7%
CCNC1CCC(Nc2ccnc3cc(Cl)ccc23)CC1 (stereo unspecified),17,i,55*,3,97,-2%
O=C(Nc1ccccc1NC(=O)NC1CCCCC1)NC1CCCCC1,-7,i,-7,0,98,·
Cc1nc2ccccc2c2oc(C(=O)NCCN3CCCCC3C)cc12 (stereo unspecified),-3,i,52*,18,95,-19%
CN(C)CCNC(=O)c1cccc(-c2cnc3c(NC=O)cc(-c4ccc(S(C)(=O)=O)cc4)cn23)c1,9,i,65*,2,98,-17%
NS(=O)(=O)c1ccc(N2N=C(c3ccccc3)CC2c2ccccc2Br)cc1 (stereo unspecified),·,i,-5,-1,96,·
CCN1/C(=C2/SC(=S)N(NC(C)=O)C2=O)Sc2ccc(Cl)cc21,-6,i,4,-1,104,·
Cc1cc2oc3cc(NCCC4CCCN4C)ccc3c(=O)c2cc1C (stereo unspecified),-4,i,69*,-3,96,-15%
SMILES,Vif imaging,Myeloid diff 2,RAD54 inh,N-glyco inh,ABCB6 inh 2,Rad54 DNA ctr
CCO[C@@H]1OC(C(=O)O)=C[C@H](c2ccccc2)[C@H]1CCCO,19,i,2,4,95,·
CC(N)c1csc(Nc2nncc3ccccc23)n1 (stereo unspecified),-11,i,70*,3,100,-1%
CC(C)NC(=O)N[C@H]1CC[C@@H](CCn2cc(-c3ccccc3)nn2)O[C@@H]1CO,·,·,9,·,·,·
COc1cccc(-c2nc(NCCN3CCOCC3)c3ccccc3n2)c1O,6,i,109*,14,91,-4%
O=c1n(-c2ccccc2)c(=O)n2n1CC(COc1ccccc1)=C1[C@@H](CCc3ccccc3)OB(O)C[C@@H]12,·,·,-8,·,·,·
CCC(=O)N(Cc1cc2ccc(C)cc2n2nnnc12)C1CCCCC1,-4,i,·,0,99,·
CN1CCN(c2nc(-c3cccnc3)nc3ccccc23)CC1,-2,i,57*,10,95,-20%
C[C@H]1CN([C@@H](C)CO)C(=O)Cc2cc(NC(=O)CCCN(C)C)ccc2O[C@H]1CN(C)S(=O)(=O)c1ccc(F)cc1,·,·,15,·,·,·
O=C(COc1ccccc1)NCC(=O)NC1CCCCC1,2,i,·,0,101,·
Oc1ccc(Nc2ccnc3cc(Cl)ccc23)cc1,-5,i,58*,-5,91,-12%
COc1ccc(NC(=O)N2C[C@@H](O)COC[C@@H]3O[C@@H](CC(=O)NCc4ccccc4OC)CC[C@H]32)cc1,·,·,2,·,·,·
COc1cccc(CNc2ccc(C)c(Cl)c2)c1,4,i,·,-4,100,·
O=c1c2ccccc2sc2ccc(NCCCN3CCOCC3)cc12,15,+,51*,4,153,-29%
CCN(CC)CCCNC(=O)c1cc2c(=O)n(C)c3ccccc3c2n1C,8,i,72*,15,95,-22%
CN1CCCC1CCNc1ccc2sc3ccccc3c(=O)c2c1 (stereo unspecified),·,+,56*,-4,272,-16%
CCCCN(CC)CCCNC(=O)c1cc2cc3ccc(C)cc3nc2o1,8,i,22,-1,99,·
CN(C)CCNC(=O)c1cc2c(=O)n(C)c3ccccc3c2n1C,-1,i,78*,16,101,i
COc1ccc(CNC(=O)CSc2ncnc3nc[nH]c23)cc1,9,i,5,2,106,·
C[C@@H]1CCCCO[C@@H](CN(C)Cc2ccncc2)[C@H](C)CN([C@@H](C)CO)C(=O)c2cc(NC(=O)Nc3ccc4c(c3)OCO4)ccc2O1,·,·,2,·,·,·
CCCCCCSc1cc(-c2nc3cnccn3c2NCCCC)ccc1OC,3,i,-13,-6,119,·
O=C(CS(=O)(=O)c1ccccc1)Nc1ccc(Br)cn1,3,i,?,0,95,8%
CCCCN(CC)CCNC(=O)c1cc2c(=O)n(C)c3ccccc3c2n1C,0,i,56*,-1,91,-16%
COc1ccc(Cc2c(-c3ccc(OC)c(OC)c3)nc3c(C)cc(Br)cn23)c(C)c1,·,i,60*,2,94,-8%
Cc1cccc(C(=O)O/N=C(\N)c2ccc(Cl)cc2)c1,-4,i,·,-1,88,·
CCN(C(=O)CC(C)C)c1nnc(Cn2nnc3ccccc32)s1,-9,i,·,3,97,·
CC(C)c1cn(CC[C@H]2CC[C@@H](NS(=O)(=O)c3ccc(Cl)cc3)[C@@H](CO)O2)nn1,·,·,-7,·,·,·

# Screening data as filed in PubChem BioAssay.
